The whole screen tested about 260,000 compounds, of which about 1,300 (0.5%) were called active. This is one part of a sample in which actives are shown more often than they occur.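 Rule for the calls: active = percent inhibition above 40 after rounding to a whole number; inactive = the rest.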
What follows are compounds tested against Prostaglandin E2 receptor EP2 subtype (Homo sapiens) (UniProt P43116) (assay: blockers of PGE2-driven EP2 cAMP signalling – TR-FRET cAMP, C6 glioma cells, primary screen (AID 1422;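 note: rat C6 glioma host cells with rolipram phosphodiesterase inhibitor present; the protocol text gives 20 µM as final concentration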)). Conditions: C6 glioma cells expressing human EP2, cAMP TR-FRET; at 25 µM; stronger effect = higher value; cells stimulated with saturating PGE2.
Prostaglandin E2 receptor EP2 subtype (Homo sapiens), sequence (P43116 whole entry, looked up): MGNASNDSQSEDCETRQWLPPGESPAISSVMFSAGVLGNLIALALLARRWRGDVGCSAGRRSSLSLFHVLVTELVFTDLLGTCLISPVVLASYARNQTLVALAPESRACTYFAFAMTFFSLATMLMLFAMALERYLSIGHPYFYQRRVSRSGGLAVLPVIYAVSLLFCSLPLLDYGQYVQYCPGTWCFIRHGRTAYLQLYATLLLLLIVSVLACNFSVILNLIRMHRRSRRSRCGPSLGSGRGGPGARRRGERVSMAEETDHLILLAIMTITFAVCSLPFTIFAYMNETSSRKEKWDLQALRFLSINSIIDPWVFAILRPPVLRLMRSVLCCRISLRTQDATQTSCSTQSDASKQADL
With Cc1ccc(C(=O)C2=C(O)C(=O)N(Cc3ccccc3)C2c2ccncc2)o1 (stereo not drawn) the inhibition was 17.6% (inactive).
NC1(C(=O)OCc2ccccc2)CCCC1 was tested, and the inhibition was 42.6% (active).
With CCCc1[nH]nc2c1C(c1ccc(Br)s1)C(C#N)=C(N)O2 (stereo not drawn) the inhibition was 51.9% (active).
For COc1nc(C)c(CC(=O)NC2(c3cccc(F)c3)CCCC2)c(OC)n1, the inhibition was 13.3% (inactive).
With COc1ccc2[nH]c(=O)c(CN(Cc3cccnc3)S(=O)(=O)c3ccccc3F)cc2c1 the inhibition was 45.8% (active).
In the case of COc1cc(OC)cc(-n2nnnc2SCC(=O)N2CCN(C)CC2)c1, the inhibition was 10.8% (inactive).
For COc1ccc(-n2nnnc2SCC(=O)Nc2ccc(N(C)C)cc2)cc1, the inhibition was 8.77% (inactive).
With Cc1[nH]c2ccc(-c3nnc(SCCC#N)n3C)cc2c1C the inhibition was 10.1% (inactive).
With COc1ccc(C2(NC(=O)c3ccc(N4CCCCS4(=O)=O)cc3)CCCC2)cc1 the inhibition was 6.96% (inactive).
For NC(N)=N/N=C/c1ccc(Cl)c([N+](=O)[O-])c1, the inhibition was 5.88% (inactive).
For CCN1CCN(C(=O)Nc2cccc(Cl)c2)CC1, the inhibition was 10.7% (inactive).
CC(=O)Nc1ccc(S(=O)(=O)N2CC=C[C@@H]2C(=O)NCCc2ccccc2)cc1 was tested, and the inhibition was 8.27% (inactive).
CCOC(=O)c1cnc2[nH]c3ccccc3n2c1=O was tested, and the inhibition was 4.64% (inactive).
For CC1CCN(C(=O)CN(C)S(=O)(=O)c2ccc(F)cc2)CC1, the inhibition was 7.13% (inactive).
In the case of CCOc1ccc(OCC)c(NC(=O)CSc2nc3cc4c(cc3cc2C)OCO4)c1, the inhibition was 15.2% (inactive).
COC(=O)/C=C\C(=O)Nc1cccc([N+](=O)[O-])c1 was tested, and the inhibition was 113% (active).
CC(=O)C(C)n1c(CN2CCC(C)CC2)nc2c1c(=O)n(C)c(=O)n2C (stereo not drawn) was tested, and the inhibition was 7.13% (inactive).
In the case of Cc1cc(NC(=O)COC(=O)COc2ccc(Cl)cc2C)c([N+](=O)[O-])cc1C, the inhibition was 5.32% (inactive).
With CN1CCN(C(c2ccc(Cl)cc2)c2nnnn2Cc2ccco2)CC1 (stereo not drawn) the inhibition was 13.3% (inactive).
C=CCOc1cccc(C2C(C(=O)c3ccc(C)o3)=C(O)C(=O)N2c2nnc(C)s2)c1 (stereo not drawn) was tested, and the inhibition was 45.8% (active).
With COc1ccc2[nH]c(=O)c(CN(CCCN(C)C)C(=S)Nc3ccccc3)cc2c1 the inhibition was 9.95% (inactive).
With CC(C)(C)NC(=O)Cn1nc(-c2nccc3ccccc23)oc1=O the inhibition was 2.81% (inactive).
For COc1ccc(C2(C(=O)NCCn3nc(-c4cccs4)ccc3=O)CC2)cc1, the inhibition was 4.83% (inactive).
In the case of Cc1cc2ccccc2n1CCC(=O)O, the inhibition was 7.85% (inactive).
c1ccc2c(c1)OCC(CNc1ncnc3nc[nH]c13)O2 (stereo not drawn) was tested, and the inhibition was 10.3% (inactive).
With CCC(c1nnnn1C(C)(C)C)N(Cc1ccccc1)Cc1cc2ccc(C)cc2[nH]c1=O (stereo not drawn) the inhibition was 5.18% (inactive).
Cc1cccc(NC(=S)N(Cc2cc3ccc(C)c(C)c3[nH]c2=O)CC2CCCO2)c1 (stereo not drawn) was tested, and the inhibition was 8.93% (inactive).
O=C(CN1CCC(n2nnc3cc(F)ccc32)CC1)Nc1cccc(F)c1 was tested, and the inhibition was 10.2% (inactive).
